Measurements published in PubChem BioAssay AID1159580 (chemical genetic matrix, 2015).
Several values for one entry are separate records, joined by “and”; a condition that tells them apart may be missing. Equal values may be shown once. Among all 5,500 compounds or so, about 2,000 (36%) were called active. About 18% were inconclusive and are not listed. Rule as the data show it: active = normalized growth mostly below about 0.91 (no sharp cut-off); inconclusive = no clear call, values can overlap the other calls; inactive = mostly above about 0.92. The list shows a part of the results.

Assay: chemical genetic growth profiling, strain panel (AID 1159580);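 also: tested at 20 µM; growth read once vehicle control cultures reached saturation at 30 °C; 1 = growth at the plate median or of vehicle wells; lower values mean less growth of the strain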
Conditions: S. cerevisiae deletion strains, growth OD

Measured: normalized growth

CCC(C)C(=O)O[C@H]1[C@H](O)C2C(CN3CC(C)CCC3[C@@]2(C)O)C2C[C@]34O[C@]5(O)C(OC(=O)C(C)(O)CC)CC[C@@]3(C)C5C(OC(C)=O)[C@@H](OC(C)=O)C4[C@@]21O (stereo partly specified)
inactive: locus YAL013W, strain DEP1, hits give low values 1.01 | locus YAL021C, strain ccr4, hits give low values 1.01 | locus YAL026C, strain drs2, hits give low values 1.02 | locus YAL030W, strain snc1, hits give low values 1.01 | locus YBL061C, strain skt5, hits give low values 1.01 | locus YBR009C, strain hhf1, hits give low values 1.02 | locus YBR021W, strain FUR4, hits give low values 1.01 | locus YBR023C, strain chs3, hits give low values 1.03 | locus YBR171W, strain sec66, hits give low values 1.03 | locus YBR229C, strain ROT2, hits give low values 0.999 | locus YBR231C, strain swc5, hits give low values 1.01 | locus YBR279W, strain paf1, hits give low values 1.02 | locus YCL011C, strain gbp2, hits give low values 1.02 | locus YCL016C, strain dcc1, hits give low values 1.03 | locus YCL029C, strain bik1, hits give low values 0.988 | locus YCL069W, strain vba3, hits give low values 1.02 | locus YCR088W, strain abp1, hits give low values 1.02 | locus YDL005C, strain med2, hits give low values 1.03 | locus YDL035C, strain GPR1, hits give low values 1.02 | locus YDL040C, strain nat1, hits give low values 1.02 | locus YDL074C, strain BRE1, hits give low values 1.02 | locus YDL101C, strain DUN1, hits give low values 1.02 | locus YDL134C, strain PPH21, hits give low values 1.01 | locus YDL185W, strain tfp1, hits give low values 0.995 | locus YDL192W, strain arf1, hits give low values 0.99 | locus YDR001C, strain nth1, hits give low values 1.01 | locus YDR069C, strain doa4, hits give low values 1.02 | locus YDR101C, strain arx1, hits give low values 0.991 | locus YDR137W, strain rgp1, hits give low values 1.04 | locus YDR150W, strain NUM1, hits give low values 1.02 | locus YDR159W, strain sac3, hits give low values 1.04 | locus YDR162C, strain NBP2, hits give low values 1.02 | locus YDR195W, strain ref2 1.01 | locus YDR297W, strain sur2, hits give low values 1.01 | locus YDR318W, strain mcm21, hits give low values 0.984 | locus YDR334W, strain swr1, hits give low values 1.02 | locus YDR335W, strain msn5, hits give low values 1.05 | locus YDR388W, hits give low values 0.989 | locus YDR392W, strain spt3, hits give low values 1.04 | locus YDR502C, strain sam2, hits give low values 0.989 | locus YEL003W, strain gim4, hits give low values 1.02 | locus YEL037C, strain rad23, hits give low values 1.03 | locus YEL061C, strain CIN8 (second series), hits give low values 1.02 | locus YEL061C, strain CIN8, hits give low values 1.01 | locus YER015W, strain faa2, hits give low values 1.02 | locus YER016W, strain bim1, hits give low values 1.03 | locus YER110C, hits give low values 0.982 | locus YER111C, strain swi4, hits give low values 1.02 | locus YER155C, strain BEM2 (second series), hits give low values 1.03 | locus YER155C, strain BEM2, hits give low values 1 | locus YER167W, strain BCK2, hits give low values 1.02 | locus YFR010W, strain ubp6, hits give low values 1.01 | locus YGL078C, strain dbp3, hits give low values 0.986 | locus YGL086W, strain mad1, hits give low values 1 | locus YGL167C, strain pmr1, hits give low values 1.01 | locus YGL173C, strain kem1, hits give low values 1.03 | locus YGL227W, strain vid30, hits give low values 1.03 | locus YGL240W, strain doc1, hits give low values 1.01 | locus YGL248W, strain PDE1, hits give low values 1.01 | locus YGL253W, strain hxk2, hits give low values 1.04 | locus YGR078C, strain PAC10, hits give low values 1.02 | locus YGR135W, strain pre9, hits give low values 0.983 | locus YGR229C, strain SMI1, hits give low values 1 | locus YGR252W, strain gcn5, hits give low values 0.965 | locus YHR013C, strain ard1, hits give low values 1.05 | locus YHR027C, strain rpn1, hits give low values 1.03 | locus YHR030C, strain SLT2, hits give low values 1.01 and 1.05 | locus YHR079C, strain IRE1 (second series), hits give low values 0.993 | locus YHR079C, strain IRE1, hits give low values 1.01 | locus YHR094C, strain hxt1, hits give low values 0.99 | locus YHR129C, strain ARP1, hits give low values 1.01 | locus YHR142W, strain chs7, hits give low values 1.04 | locus YHR200W, strain rpn10, hits give low values 1 | locus YIL066C, strain RNR3, hits give low values 1.01 | locus YIL073C, strain SPO22, hits give low values 1.02 | locus YIL125W, strain kgd1, hits give low values 0.995 | locus YIR030C, strain dcg1, hits give low values 0.993 | locus YJL092W, strain hpr5, hits give low values 1.02 | locus YJL095W, strain BCK1 (second series), hits give low values 1.03 | locus YJL095W, strain BCK1, hits give low values 1.01 and 0.996 | locus YJL115W, strain asf1, hits give low values 1.03 | locus YJL129C, strain trk1, hits give low values 1.04 | locus YJL134W, strain LCB3, hits give low values 1.01 | locus YJL154C, strain vps35, hits give low values 1.02 | locus YJL164C, strain tpk1, hits give low values 1.01 | locus YJL166W, strain qcr8, hits give low values 1.01 | locus YJL168C, strain set2, hits give low values 0.996 | locus YJL187C, strain SWE1 (second series), hits give low values 1.01 | locus YJR043C, strain POL32, hits give low values 0.995 | locus YJR066W, strain TOR1, hits give low values 0.976 | locus YJR075W, strain HOC1, hits give low values 1
